These results are taken from PubChem BioAssay.

For the first experiment, the target named is Dickkopf-related protein 1 (Homo sapiens) (UniProt O94907). Nature of the experiment: small molecules binding DKK1 protein – biochemical, small-molecule microarray, 635 nm fluorescence scan, primary screen (AID 1106).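 Also: score merges emission near 667 nm with signal to noise over three replicate slides.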 As to conditions: higher = more signal.
Sequence of Dickkopf-related protein 1 (Homo sapiens) (O94907 whole entry, looked up): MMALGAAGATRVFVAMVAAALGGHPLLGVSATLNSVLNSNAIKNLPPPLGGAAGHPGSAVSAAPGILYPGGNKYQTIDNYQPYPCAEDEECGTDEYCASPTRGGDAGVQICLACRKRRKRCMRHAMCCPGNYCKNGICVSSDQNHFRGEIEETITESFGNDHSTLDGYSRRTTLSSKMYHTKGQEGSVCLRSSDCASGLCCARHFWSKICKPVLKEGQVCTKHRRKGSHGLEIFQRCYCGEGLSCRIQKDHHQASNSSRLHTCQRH
For `CC(C)C(=C=CC[C@H](O)c1ccccc1OCCO)C[C@H](O)c1cc(Cl)cc(Cl)c1O`, the composite z-score was -0.0053.

The compound `COc1ccc(C(=O)Nc2ccc3c(c2)[C@@]2(O[C@H](CCO)[C@@H]([Si](C)(C)c4ccc(OC)cc4)[C@@H]2C)C(=O)N3Cc2ccccc2)cc1` showed a composite z-score of 0.27.

As for `CC(C)(C)OC(=O)CC[C@@]1(C(=O)NCCN2CCOCC2)N=C(c2ccc(OCCCO)cc2)O[C@@H]1c1ccccc1CN=[N+]=[N-]`, the composite z-score was -0.45.

In the case of `CC(C)C(CO)N1C(=O)[C@@H]2C3C(=O)OCCC/C=C\[C@H]3OC23C=CCN(Cc2ccccc2)C(=O)[C@@H]13` (stereo partly drawn), the composite z-score was -0.551.

For `COC(=O)C(CC#Cc1ccc2c(c1)[C@]1(C(=O)N2)[C@H](C(=O)N2CCc3cc(OC)c(OC)cc3C2)[C@H]2C(=O)O[C@H](c3ccccc3)[C@H](c3ccccc3)N2[C@@H]1c1ccccc1OCCO)C(=O)OC`, the composite z-score is 0.627.

As to `CC(C)=CCCC=C(C)C(O)C1C=CC2C(=O)N(c3ccccc3)C(=O)C2N1Nc1ccc(C#N)cc1` (stereo not drawn), the composite z-score was 0.0902.

`C=CCC(OC(C)=O)[C@@H]1[C@@H](N(Cc2cccc3ccccc23)C(=O)Cc2ccc(OC)cc2)c2cc(OCCCO)ccc2N1C(=O)Cc1ccc2ccccc2c1` (stereo partly drawn): the composite z-score came to 0.073.

`CN1C(=O)C2C=CC(C(O)c3ccc(-c4ccccc4)s3)N(NC(=O)OC(C)(C)C)C2C1=O` (stereo not drawn) showed a composite z-score of 0.207.

`COC(=O)[C@@]1(Cc2ccccc2)N=C(c2ccc(OCCCO)cc2)O[C@H]1c1ccccc1CN=[N+]=[N-]` came in with a composite z-score of 0.21.

Consider `COc1ccc([Si](C)(C)[C@H]2[C@H](CC(=O)N3Cc4ccccc4C[C@H]3CO)O[C@@]3(C(=O)N(C)c4ccccc43)[C@@H]2C)cc1`, for which the composite z-score came to 1.53.

As to `C=CCC(OC(C)=O)[C@@H]1[C@@H](N(Cc2cc3ccccc3o2)C(=O)c2cccc3ccccc23)c2cc(OCCCO)ccc2N1C(=O)c1ccc2ccccc2n1` (stereo partly drawn), the composite z-score came to 0.121.

`CCOC(=O)C[C@H]1[C@H](OC(=O)c2ccccc2-c2ccccc2)[C@@H](NC(=O)C2CCCCC2)c2cc(OCCCO)ccc2N1C(=O)c1ccc2ccccc2n1` had a composite z-score of 0.483.

In the case of `O=C1C2C=CC(C(O)C3CCCCC3)N(n3cnnc3)C2C(=O)N1Cc1ccccc1` (stereo not drawn), the composite z-score was -0.0435.

Compound `C=CCOC(=O)[C@@H]1[C@H]2C(=O)O[C@H](c3ccccc3)[C@H](c3ccccc3)N2[C@H](c2ccc(OCCOC(=O)[C@H]3C[C@H]4C(=O)N[C@@H](CCCCN(C)C)C(=O)N4[C@H]3c3ccc(O)cc3)cc2)[C@@]12C(=O)Nc1ccc(I)cc12` came in with a composite z-score of 1.15.

Turning to `O=C1C[C@]2(c3ccc([N+](=O)[O-])cc3)C(=O)N(C3CC3)c3cc(CO)ccc3[C@H]2N1C1CCCCC1`, the composite z-score is -0.198.

`CN(C)CCCNC(=O)[C@@]1(Cc2ccccc2I)c2ccccc2C(=O)N(C2CCCCC2)[C@H]1c1ccc(CO)cc1` displayed a composite z-score of 0.183.

`C=CCC(OC(C)=O)[C@@H]1[C@@H](N(Cc2cccc3ccccc23)C(=O)c2ccc(-c3ccccc3)cc2)c2cc(OCCCO)ccc2N1C(=O)Cc1ccc2ccccc2c1` (stereo partly drawn): the composite z-score was -0.624.

Take `COc1cc(C(O)C2C=CC3C(=O)N(c4ccccc4)C(=O)C3N2Nc2ccccc2F)cc(OC)c1OC` (stereo not drawn): the composite z-score is -0.0657.

For `C=CCN1C(=O)[C@@]2(O[C@@H](CCn3cc([C@H](O)c4ccccc4)nn3)[C@H]([Si](C)(C)c3ccc(OC)cc3)[C@H]2C)c2cc(N3C(=O)c4cccc5cccc3c45)ccc21`, the composite z-score is -1.12.

`COC(=O)[C@H](Cc1ccc(O)cc1)N[C@@H](/C=C/C1CC1)[C@H](O)Cc1ccccc1` came in with a composite z-score of 0.14.

Compound `COc1ccc([Si](C)(C)[C@@H]2[C@@H](CC(=O)N3CCC[C@H]3CO)O[C@]3(C(=O)N(Cc4cccc(N5CCCCC5=O)c4)c4ccccc43)[C@H]2C)cc1` showed a composite z-score of 0.414.

The compound `O=C1C[C@@](C(=O)O)(c2ccc([N+](=O)[O-])cc2)[C@@H](c2ccc(CO)cc2)N1C1CCCCC1` showed a composite z-score of 0.649.

As to `CCOC(=O)c1cn(C[C@H](Cc2ccccc2)NC(=O)N[C@H](CO)CCc2oc(C(C)=O)c(C(=O)OC)c2C(=O)OC)nn1`, the composite z-score was 1.1.

The compound `NCCCCCCNC(=O)[C@@H]1C[C@@H]2C(=O)N3CCC[C@H]3C(=O)N2[C@@H]1c1cccc(OCCO)c1` gave a composite z-score of 1.2.

For `COCCOC(=O)N1C(=O)[C@@]2(c3cc(C#CCCO)ccc31)[C@H](C(N)=O)[C@H]1C(=O)O[C@H](c3ccccc3)[C@H](c3ccccc3)N1[C@@H]2c1ccccc1OCCO`, the composite z-score worked out at 0.403.

A further experiment has as its system Inhibin beta A chain (activin A). Kind of experiment: small molecules binding activin A – biochemical, small-molecule microarray, 635 nm fluorescence scan, primary screen (AID 1107).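 Also: mouse activin A protein probed at 4.33 µg/mL on printed slides; score merges bound-protein fluorescence near 667 nm with spot signal-to-noise.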 Particulars: INHBA, higher = more signal.
The compound `CC(C)(C)N1CC=CC23O[C@@H]4/C=C\CCCOC(=O)C4[C@H]2C(=O)N(CCCO)[C@@H]3C1=O` (stereo partly drawn) yielded a composite z-score of 0.076.

For the compound `Cc1ccc(S[C@]2(C(=O)NCCCN(C)C)CC(=O)N(C3Cc4ccccc4C3)[C@@H]2c2ccc(CO)cc2I)cc1`, the composite z-score is 0.794.

`CCOc1cc(C(O)C2C=CC3C(=O)N(c4ccccc4)C(=O)C3N2Nc2ccccc2F)ccc1O` (stereo not drawn) showed a composite z-score of 0.604.

In the case of `Cc1ccc(F)cc1S(=O)(=O)N[C@H]1CCN(Cc2ccc(OC(C)C)cc2)C1`, the composite z-score is -0.22.

Compound `COC(=O)C(CC#Cc1ccc2c(c1)[C@]1(C(=O)N2)[C@H](c2ccc(OCCO)cc2)N2[C@H](c3ccccc3)[C@H](c3ccccc3)OC(=O)[C@H]2[C@@H]1C(=O)N1CCCCCCC1)C(=O)OC` returned a composite z-score of 1.64.

As to `[N-]=[N+]=Nc1ccccc1C[C@]1(C(=O)N2CCOCC2)N=C(c2ccc(OCCCO)cc2)O[C@H]1c1ccccc1N=[N+]=[N-]`, the composite z-score was found to be 1.3.

As to `O=C(NC1CC1)[C@@H]1c2ccccc2C(=O)N(Cc2ccc(OC(F)(F)F)cc2)[C@H]1c1ccc(CO)cc1`, the composite z-score amounted to 0.301.

`CN(C)CCCC[C@@H]1NC(=O)[C@H]2C[C@@H](C(=O)O)[C@@H](c3ccc(O)cc3)N2C1=O` returned a composite z-score of 1.98.

As to `CO[C@H]1O[C@H](CO)[C@@H](OC(=O)Nc2ccccc2)[C@H](OC(=O)Nc2ccccc2)[C@H]1OC(=O)Nc1ccccc1`, the composite z-score was found to be 0.232.

As to `[N-]=[N+]=NCc1ccccc1[C@@H]1OC(c2ccc(OCCCO)cc2)=N[C@]1(Cc1ccccc1N=[N+]=[N-])C(=O)O`, the composite z-score stood at 0.848.

`CC(C)=CCCC(C)=CC(O)C1C=CC2C(=O)NC(=O)C2N1Nc1ccc(Cl)cc1Cl` (stereo not drawn) gave a composite z-score of 1.44.

In the case of `CC(C)C(=C=CC[C@H](O)c1ccccc1OCCO)C[C@H](O)c1cc(Cl)cc(Cl)c1O`, the composite z-score amounted to 0.149.

The compound `COc1ccc(C(=O)Nc2ccc3c(c2)[C@@]2(O[C@H](CCO)[C@@H]([Si](C)(C)c4ccc(OC)cc4)[C@@H]2C)C(=O)N3Cc2ccccc2)cc1` showed a composite z-score of 1.17.

Compound `CC(C)(C)OC(=O)CC[C@@]1(C(=O)NCCN2CCOCC2)N=C(c2ccc(OCCCO)cc2)O[C@@H]1c1ccccc1CN=[N+]=[N-]` returned a composite z-score of 0.67.

The compound `CC(C)C(CO)N1C(=O)[C@@H]2C3C(=O)OCCC/C=C\[C@H]3OC23C=CCN(Cc2ccccc2)C(=O)[C@@H]13` (stereo partly drawn) had a composite z-score of 0.111.

As for `COC(=O)C(CC#Cc1ccc2c(c1)[C@]1(C(=O)N2)[C@H](C(=O)N2CCc3cc(OC)c(OC)cc3C2)[C@H]2C(=O)O[C@H](c3ccccc3)[C@H](c3ccccc3)N2[C@@H]1c1ccccc1OCCO)C(=O)OC`, the composite z-score was -0.592.

Turning to `CC(C)=CCCC=C(C)C(O)C1C=CC2C(=O)N(c3ccccc3)C(=O)C2N1Nc1ccc(C#N)cc1` (stereo not drawn), the composite z-score was 1.16.

With `C=CCC(OC(C)=O)[C@@H]1[C@@H](N(Cc2cccc3ccccc23)C(=O)Cc2ccc(OC)cc2)c2cc(OCCCO)ccc2N1C(=O)Cc1ccc2ccccc2c1` (stereo partly drawn), the composite z-score stood at 0.68.

Turning to `CN1C(=O)C2C=CC(C(O)c3ccc(-c4ccccc4)s3)N(NC(=O)OC(C)(C)C)C2C1=O` (stereo not drawn), the composite z-score is 0.86.

In the case of `COC(=O)[C@@]1(Cc2ccccc2)N=C(c2ccc(OCCCO)cc2)O[C@H]1c1ccccc1CN=[N+]=[N-]`, the composite z-score stood at 1.09.

Consider `COc1ccc([Si](C)(C)[C@H]2[C@H](CC(=O)N3Cc4ccccc4C[C@H]3CO)O[C@@]3(C(=O)N(C)c4ccccc43)[C@@H]2C)cc1`, for which the composite z-score came to 1.58.

`C=CCC(OC(C)=O)[C@@H]1[C@@H](N(Cc2cc3ccccc3o2)C(=O)c2cccc3ccccc23)c2cc(OCCCO)ccc2N1C(=O)c1ccc2ccccc2n1` (stereo partly drawn) gave a composite z-score of 1.1.

In the case of `CCOC(=O)C[C@H]1[C@H](OC(=O)c2ccccc2-c2ccccc2)[C@@H](NC(=O)C2CCCCC2)c2cc(OCCCO)ccc2N1C(=O)c1ccc2ccccc2n1`, the composite z-score was -0.286.

As to `O=C1C2C=CC(C(O)C3CCCCC3)N(n3cnnc3)C2C(=O)N1Cc1ccccc1` (stereo not drawn), the composite z-score came out at 1.13.

As to `C=CCOC(=O)[C@@H]1[C@H]2C(=O)O[C@H](c3ccccc3)[C@H](c3ccccc3)N2[C@H](c2ccc(OCCOC(=O)[C@H]3C[C@H]4C(=O)N[C@@H](CCCCN(C)C)C(=O)N4[C@H]3c3ccc(O)cc3)cc2)[C@@]12C(=O)Nc1ccc(I)cc12`, the composite z-score is 0.291.

`O=C1C[C@]2(c3ccc([N+](=O)[O-])cc3)C(=O)N(C3CC3)c3cc(CO)ccc3[C@H]2N1C1CCCCC1` had a composite z-score of 0.847.

With `CN(C)CCCNC(=O)[C@@]1(Cc2ccccc2I)c2ccccc2C(=O)N(C2CCCCC2)[C@H]1c1ccc(CO)cc1`, the composite z-score was determined as 1.32.

Turning to `C=CCC(OC(C)=O)[C@@H]1[C@@H](N(Cc2cccc3ccccc23)C(=O)c2ccc(-c3ccccc3)cc2)c2cc(OCCCO)ccc2N1C(=O)Cc1ccc2ccccc2c1` (stereo partly drawn), the composite z-score came to 0.45.

On to `COc1cc(C(O)C2C=CC3C(=O)N(c4ccccc4)C(=O)C3N2Nc2ccccc2F)cc(OC)c1OC` (stereo not drawn), for which the composite z-score came to 0.519.

Take `C=CCN1C(=O)[C@@]2(O[C@@H](CCn3cc([C@H](O)c4ccccc4)nn3)[C@H]([Si](C)(C)c3ccc(OC)cc3)[C@H]2C)c2cc(N3C(=O)c4cccc5cccc3c45)ccc21`: the composite z-score was -0.893.

On to `COC(=O)[C@H](Cc1ccc(O)cc1)N[C@@H](/C=C/C1CC1)[C@H](O)Cc1ccccc1`, for which the composite z-score is -0.322.

As for `COc1ccc([Si](C)(C)[C@@H]2[C@@H](CC(=O)N3CCC[C@H]3CO)O[C@]3(C(=O)N(Cc4cccc(N5CCCCC5=O)c4)c4ccccc43)[C@H]2C)cc1`, the composite z-score is 0.27.

For `O=C1C[C@@](C(=O)O)(c2ccc([N+](=O)[O-])cc2)[C@@H](c2ccc(CO)cc2)N1C1CCCCC1`, the composite z-score stood at 0.633.
